ELG1 repair inh = inhibitors of ELG1-dependent DNA repair in HEK293T cells | AID 504467 | Potency, µM (series often up to 46.1 µM), for the others: at the top dose activity change, negative = inhibition, actives largely listed as inhibitors | HEK293T ELG1-luciferase reporter, luminescence, 16 h; DNA damage induced by 5-fluorouridine | 2.3% of 330,000 active; note: potency is the fitted concentration of half-maximal effect; nearly all actives have a fitted effect of over 55% in size
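Cells (2,000 per well) received 5-fluorouridine plus test compound or DMSO and were incubated 16 hr at 37 °C, 5% CO2. Luciferase activity was read by luminescence 30 min after ONE-Glo addition; signal suppression marked inhibition of damage-induced ELG1 function.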
Gal4-VP16 FLuc = inhibits Gal4-VP16 luciferase reporter, ROR gamma counter-screen; Drosophila S2 Gal4-VP16 UAS-luciferase, luminescence, 20 h; 3.5% of 310,000 active; Potency, µM (highest dose often 53.6 µM), without a hit: at the highest dose activity, negative = inhibition, hits mostly inhibitors;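 note: Gal4-VP16 expression switched on by copper sulfate through the metallothionein promoter; potency is the fitted concentration of half-maximal effect; nearly all actives have a fitted effect of over 50% in size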
TDP1 cell noCPT = qHTS for Inhibitors of human tyrosyl-DNA phosphodiesterase 1 (TDP1): qHTS in cells in absence of CPT | DT40 Tdp1-/- hTDP1 cells, no CPT, ATP luminescence, 48 h | AID 686978, 2013 | 15% of 420,000 active | Potency, µM (series often up to 46.2 µM), inactives show at the top dose activity change, negative = growth inhibition, usual class: inhibitors; note: potency is the fitted concentration of half-maximal effect; nearly all actives have a fitted effect of over 55% in size
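Chicken DT40 Tdp1-/- cells stably complemented with human TDP1 were seeded at 400 cells/well with DMSO in place of 20 nM camptothecin. After compound pinning, cells grew at least 48 hr at 37 °C; viability read by CellTiter-Glo luminescence.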
DT40 TDP1 CPT = DT40-hTDP1 cell growth loss with CPT | chicken DT40 Tdp1-/-;hTDP1 cells + 20 nM CPT, ATP luminescence, 48 h | Potency, µM (series often up to 46.2 µM), without a hit: top-dose activity change, negative = growth inhibition, hits mostly inhibitors | 12% of 420,000 active | AID 686979; note: potency is the fitted concentration of half-maximal effect; nearly all actives have a fitted effect of over 55% in size
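Chicken DT40 Tdp1-/- cells stably complemented with human TDP1 were seeded at 400 cells/well in medium containing 20 nM camptothecin, exposed to pin-transferred compounds, and grown at 37 °C for at least 48 hr. Viability was read as ATP luminescence.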
RORgamma inh = inhibitors of mouse ROR gamma transcriptional activity | P51450 | Potency, µM (titrated, usually from 53.6 µM), for the others: at the top dose activity change, negative = inhibition, usual class: inhibitors | 5.4% of 310,000 active | Drosophila S2 Gal4-RORgamma UAS-luciferase reporter, 20 h; note: potency is the fitted concentration of half-maximal effect; nearly all actives have a fitted effect of over 60% in size
Target sequence (P51450 whole entry, looked up, the tested form may be a part): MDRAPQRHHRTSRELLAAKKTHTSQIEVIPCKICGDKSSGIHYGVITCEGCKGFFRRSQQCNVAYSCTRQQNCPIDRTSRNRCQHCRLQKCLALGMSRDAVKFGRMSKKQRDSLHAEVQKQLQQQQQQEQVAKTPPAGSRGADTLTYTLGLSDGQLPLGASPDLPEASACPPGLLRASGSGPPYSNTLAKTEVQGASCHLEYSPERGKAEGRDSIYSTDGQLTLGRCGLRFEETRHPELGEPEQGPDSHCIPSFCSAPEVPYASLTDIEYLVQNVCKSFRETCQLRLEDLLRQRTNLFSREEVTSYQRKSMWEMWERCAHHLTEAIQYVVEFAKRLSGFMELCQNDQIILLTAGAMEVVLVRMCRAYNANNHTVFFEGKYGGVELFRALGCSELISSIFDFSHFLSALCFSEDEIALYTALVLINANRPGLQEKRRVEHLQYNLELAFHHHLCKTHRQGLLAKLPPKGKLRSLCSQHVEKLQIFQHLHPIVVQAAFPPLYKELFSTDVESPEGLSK
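Stable Schneider cell line, Gal4 DNA-binding domain fused to ROR gamma, UAS-luciferase. Cmpd 1 hr RT → CuSO4 700 uM final → 20 hr RT → luciferase reagent 10 min → luminescence.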
IL-1B inflam inh = inflammasome signaling inhibition, IL-1 beta readout | activity change, % at 57.5 µM | THP-1 LPS/ATP IL-1B secretion, AlphaLISA, 16 h; active compounds read low | 4.7% of 360,000 active | AID 743279; in the data active = activity change below about -50%; inconclusive = mostly about -30% to -49%
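THP-1 cells pretreated 1 hr with compounds (up to 57.5 uM final), then stimulated with LPS (250 ng/mL final) plus ATP (1.25 mM final); secreted IL-1B measured by AlphaLISA after 16 hr, decreased signal indicating inhibition.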
* hit, by the source's call; i = inactive; ? = inconclusive; / = not tested or not shown; ! = a repeat was not active; [ ] = remark or other dose. Sampled rows, rich in hits. Any-hit rate of the full collection: about 21%. Unless noted, calls come from the whole dose curve; as a rule, active = well fitted curve in the direction sought with a large enough effect; inconclusive = small, poorly fitted or top-dose-only effect, or another doubt; inactive = no such curve, though single readings can be large; an effect the other way counts as inactive or inconclusive. % is set by controls: 0 for no effect and ±100 for the full control effect.

SMILES	ELG1 repair inh	Gal4-VP16 FLuc	TDP1 cell noCPT	DT40 TDP1 CPT	RORgamma inh	IL-1B inflam inh
C[C@@H]1CN([C@H](C)CO)S(=O)(=O)c2ccc(C#Cc3ccccc3F)cc2O[C@H]1CN(C)C(=O)c1ccc2c(c1)OCO2	/	/	6.5µM*	18µM*	/	-74*
COC(=O)c1cc(C(=O)Nc2nnc(CC(C)(C)C)s2)cc([N+](=O)[O-])c1	-2%	8.9µM*	?	0%	8.9µM*	16
Cc1cccc(-c2noc(CN(C(=O)c3c(-c4ccccc4Cl)noc3C)C(C)C)n2)c1	21µM*	-1%	18µM*	21µM*	24%	-14
COc1ccc(NS(=O)(=O)c2cc(NC(=O)c3ccco3)ccc2N2CCCCC2)cc1	?	13µM*	18µM*	?	?	0
CCN(CC)CCC(=O)Nc1cccc2c1C(=O)c1ccccc1C2=O	?	?	10µM*	12µM*	?	/
CCOc1ccc(-n2c(SCC(=O)NC(C)CC)nc3n[nH]c(C)c3c2=N)cc1 (stereo not drawn)	27%	0%	18µM*	?	0%	-15
C[C@H]1CN([C@@H](C)CO)S(=O)(=O)c2ccc(Br)cc2O[C@@H]1CN(C)C(=O)Cc1ccccc1	/	/	?	?	/	-13
COc1cccc(NC(=O)c2ccnc(N3CCC(C(=O)NCc4cc(OC)ccc4OC)CC3)c2)c1	?	5%	16µM*	23µM*	26%	-2
Cn1c2ccccc2c2nnc(SCC(=O)Nc3cccc(O)c3)nc21	-2%	0%	?	?	?	-8
Cn1cnc2c(cnn2C)c1=O	/	/	-7%	3%	/	-14
CCC(C(=O)Nc1ccccc1F)n1nc(C)c2c(C)n(-c3ccccc3)nc2c1=O (stereo not drawn)	3%	5%	?	?	18%	-22
O=C(COC(=O)COc1ccccc1)Nc1cccc([N+](=O)[O-])c1	3%	14%	-12%	-6%	-6%	-9
COc1ccc(CNC(=O)C2CCN(S(=O)(=O)c3ccc4c(c3)NC(=O)C(C)S4)CC2)cc1 (stereo not drawn)	15%	-4%	?	?	26%	8
Cc1cc(O)c(C(C[N+](=O)[O-])c2ccc(Cl)cc2Cl)c(=O)o1 (stereo not drawn)	-3%	?	16µM*	18µM*	16µM*	1
CC1CCCN(c2nc3c(c(=O)n(C)c(=O)n3C)n2CCSc2nc3ccccc3o2)C1 (stereo not drawn)	2%	2%	21µM*	23µM*	-3%	16
COc1ccc2cc3c(N)c(C(=O)NCc4ccco4)sc3nc2c1	?	?	?	?	?	-63*
O=C(CSc1nc2ccc(Nc3nc(N4CCOCC4)nc(N4CCOCC4)n3)cc2s1)Nc1ccccc1F	2.6µM*	-24%	5.8µM*	6.5µM*	-33%	40
CCc1ccc2nc(N(CCCN(C)C)C(=O)c3ccc(S(=O)(=O)N4CCCC4)cc3)sc2c1	?	-17%	?	?	2%	-13
CCOC(=O)c1c(C)[nH]c(C)c1S(=O)(=O)NCC(=O)Nc1ccc(C)c(N(C)C)c1	/	/	-19%	-23%	/	/
O=C(COc1ccc(Cl)cc1Cl)NNC(=S)NC(=O)c1ccco1	-3%	?	?	?	11µM*	/
COc1cccc(Cn2c(=O)c(-c3ccc(F)cc3)nc3cnc(N(C)C)nc32)c1	/	-7%	9%	3%	-11%	/
COc1ccc(O)c(CN2CCCC(C(=O)Nc3cccc(-n4cccn4)c3)C2)c1 (stereo not drawn)	-17%	9%	?	?	38%	-6
C=CCCC(=O)NC1CCCc2c1cnn2-c1ccccc1F (stereo not drawn)	-13%	0%	-7%	-14%	15%	79
Cc1ccc(-c2noc(-c3ccc(N4CCCCC4)c([N+](=O)[O-])c3)n2)cc1	/	/	21µM*	?	/	/
CC(C)C[C@H]1CN(CCCC[C@H]2CNC(=O)C(=O)N2CCc2ccccc2)C(=O)C(=O)N1CCc1ccccc1	/	/	-14%	-14%	/	-5
SMILES	ELG1 repair inh	Gal4-VP16 FLuc	TDP1 cell noCPT	DT40 TDP1 CPT	RORgamma inh	IL-1B inflam inh
Cc1c(NC(=O)c2cc(-c3ccccc3)nc3ccccc23)c(=O)n(-c2ccccc2)n1C	5.8µM*	/	?	?	/	-7
COC1=CC(=O)c2ccccc2C1=O	18µM*	/	4.1µM*	3.7µM*	/	9
Cc1c(C)c2ccc(O)c(CN3CCCC3)c2oc1=O	2%	-8%	8%	9%	-11%	-2
Cc1cccc(Cn2c(SCc3ccc(C(=O)NCc4ccccc4F)cc3)nc3ccncc32)c1	/	/	23µM*	?	/	/
COc1ccc2[nH]c3c(c2c1)CCN1C(=O)C(CC(=O)NCCc2ccccn2)C[C@H](C(=O)N2CCOCC2)[C@@]31CCC1CCCC1 (stereo partly drawn)	-1%	/	?	?	/	-22
Cc1cccc(NC(=O)CSc2nc3ccc(NC(=O)c4ccco4)cc3s2)c1	/	/	2.6µM*	10µM*	/	/
Cc1cnc(SCC2CCCO2)nc1C1CCCN(Cc2nc(-c3ccccc3)cs2)C1 (stereo not drawn)	/	/	?	-1%[9.04 µM]	/	/
CCCCNc1nc(N(C)c2ccccc2)nc(-n2ccnc2)n1	?	?	?	?	10µM*	0
CCOC(=O)c1cccc(Nc2c3c(nc4ccccc24)CCC3)c1	/	/	13µM*	?	/	/
Cc1ccc(C(O)CSc2nnc(-c3ccc4ccccc4c3)n2C)cc1 (stereo not drawn)	-14%	-2%	?	-13%	29%	0
O=C1C=C(N2CCN(c3ccccn3)CC2)C(=O)c2c(O)ccc(O)c21	/	/	4.1µM*	1.5µM*	/	-15
S=c1nc[nH]c2nc[nH]c12	22%	-6%	19µM*!	?	-6%	38
CCC1CCCCN1Cc1ccc(OC)c(C)c1C (stereo not drawn)	-1%	4%	-2%	-16%	11µM*	9
CCOC(=O)c1cccc(NC(=O)NCc2ccc3c(c2)CCN3C(=O)CC)c1	/	/	?	-23%	/	/
CCOC(=O)C1(C)CCCN1C(=O)c1ccc(C)cc1 (stereo not drawn)	/	/	-17%	-24%	/	20
c1ccc(C2Nc3cccc4cccc(c34)N2)cc1	-5%	-21%	-89%	18µM*	?	39
Cc1cc(C)n(-c2nc3ccccc3c(=O)n2OCC(=O)Nc2c(C)cccc2C)n1	-10%	?	18µM*	?	11µM*	-1
NC(Cc1ccccc1)c1csc(NC(=O)c2cccc(OC(F)(F)F)c2)n1 (stereo not drawn)	/	/	7.3µM*	7.3µM*	/	/
COc1ccc([N+](=O)[O-])cc1N(CC(=O)N1CCCC1)S(C)(=O)=O	13%	3%[10 µM]	-6%	-2%	7%	3
COc1ccc2c(c1)c(C(=O)N/N=C/c1ccc(OC)c(OC)c1)c(C)n2C	?	-2%	12µM*	18µM*	6%	-11
CC(C)(C)NC(=O)Cn1c(SCC(N)=O)nc2ccccc21	5%	1%	?	26µM*	0%	-1
Cc1cnc(-n2ncc(C(=O)NCc3ccccn3)c2C2CC2)nc1-c1cccs1	/	/	-19%	6%[9.04 µM]	/	/
